Assay outcomes as filed in PubChem BioAssay.
Sampled rows, rich in hits. Any-hit rate of the full collection: about 2.8%.
TNF necrop inh = TNF-alpha cell death inhibition in Jurkat FADD-/- cells. Jurkat FADD-/- TNF necroptosis rescue, ATP luminescence, 24 h; 0 = TNF only, 100 = no-TNF cells. activation (protection from cell death), % at 10 µM. 220,000 tested, 0.068% active;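 active = activation, meaning protection from cell death, of at least 50% relative to plate controls; inactive = activation below 50%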;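 note: necroptosis triggered by 40 ng/mL TNF-alpha added together with compound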
Mcl1 Bid PPI = disrupts binding of human Mcl-1 to Bid peptide; Q07820; TR-FRET Mcl-1/Bid-Dy647 peptide binding, 1536-well; inhibition, % at 21.7 µM; 220,000 tested, 0.97% active; AID 1021;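 active = compounds that cut the binding signal by more than half at the single screening dose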;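 note: His-tagged Mcl-1 with europium anti-His antibody binding Bid BH3 peptide; 0% = Mcl-1 plus peptide wells and 100% = peptide-only wells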
Target sequence (Q07820 whole entry, looked up): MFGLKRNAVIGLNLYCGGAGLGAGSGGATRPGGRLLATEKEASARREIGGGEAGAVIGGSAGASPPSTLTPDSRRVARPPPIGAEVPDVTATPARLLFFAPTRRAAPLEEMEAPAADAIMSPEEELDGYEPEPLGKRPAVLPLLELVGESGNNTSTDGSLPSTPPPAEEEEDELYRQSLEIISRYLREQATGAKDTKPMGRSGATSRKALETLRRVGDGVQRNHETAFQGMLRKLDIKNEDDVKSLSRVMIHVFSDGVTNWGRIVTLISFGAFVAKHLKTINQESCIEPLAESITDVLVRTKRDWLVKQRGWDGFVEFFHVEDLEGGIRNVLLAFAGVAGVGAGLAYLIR
Mcl-1 Bim block = human Bim-Mcl-1 interaction inhibition; inhibition, % at 10 µM; 190,000 tested, 0.1% active; Bead-based flow cytometry, Bim peptide-Mcl-1 binding; in the data active = inhibition above about 40%;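 note: 0% = no compound tracer wells and 100% = peptide blocker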
m-calpain inh = inhibitors of pig calpain II; purified calpain II, fluorogenic peptide substrate, 30 min; AID 1236; inhibition, % at 16 µM; 220,000 tested, 0.37% active;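 active = inhibition above about 50%, limit read from the data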
Mcl1 Noxa PPI = Mcl-1/Noxa interaction inhibition; TR-FRET Mcl-1/Noxa peptide binding, 2 h; inhibition, % at 21.7 µM; 220,000 tested, 1.5% active;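 active = compounds that cut the protein-peptide binding signal by more than 50% relative to plate controls in a single-dose test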;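 note: His-tagged Mcl-1 with rhodamine Noxa BH3 peptide and terbium anti-His antibody; 0% = Mcl-1 plus Noxa peptide wells and 100% = peptide-only wells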
zVAD death inh = L929 zVAD cell death inhibition; L929 zVAD necroptosis rescue, ATP luminescence, 24 h; with zVAD 60 µM; AID 1377; viability rescue, % at 10 µM; 220,000 tested, 0.38% active;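 active = activation, scaled between plate controls, above about 75%, limit read from the data; inactive = activation under that limit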;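 note: 0% = zVAD with DMSO and 100% = DMSO alone without zVAD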
Active calls of the source: *; . = not tested or not shown.

SMILES	TNF necrop inh	Mcl1 Bid PPI	Mcl-1 Bim block	m-calpain inh	Mcl1 Noxa PPI	zVAD death inh
Nc1ccc2c(c1)OC1(CCCCC1)O2	-3	-59	-3	16	5	2
O=C(O)c1ccccc1NS(=O)(=O)c1ccccc1C(F)(F)F	0	-5	-2	18	53*	0
CS(=O)(=O)c1ccc(C(=O)NCCN2C(=O)S/C(=C\c3cccnc3)C2=O)cc1[N+](=O)[O-]	5	24	0	-164	81*	0
CCCCCCC(=O)N/N=C(\C)Cc1ccccc1	2	-14	-3	22	70*	1
O=c1[nH]c2c(c(=O)[nH]1)CCC2	0	-31	1	-9	-21	3
O=C(/C=C/c1ccc2c(c1)OCO2)Nc1nc2ccc(F)cc2s1	2	61*	.	13	71*	0
CS(=O)(=O)N1CCCC(C(=O)NCCc2ccc(Cl)cc2)C1 (centres undefined)	1	-32	-4	13	18	2
CCOC(=O)c1c(C)oc2c1c(C(c1cccnc1)N1CCCCC1)c(O)c1ccccc12 (centres undefined)	-6	60*	0	-18	98*	0
COc1ccc2c(c1)c(=O)oc1cc(OCC(=O)N3CCc4ccccc4C3)ccc12	0	53*	-5	-104	58*	0
CC(/C=C1\N=C(SCc2ccccc2)SC1=O)=C\c1ccccc1	1	-21	-7	-8	5	0
C#CCOCCOCCOCCNc1nc(N2CCN(C(=O)[C@H]([C@@H](C)CC)n3cc([C@@H](N)CO)nn3)CC2)nc(N2CCN(C(=O)[C@H](Cc3ccc(O)cc3)n3cc([C@@H](N)CC(C)C)nn3)CC2)n1	-1	63*	-8	22	45	0
Cn1c(=O)c(C(=O)NCCO)c(O)c2ccccc21	-1	8	-11	9	-42	0
Cc1nnc(Sc2cc(C(=O)NCc3ccco3)c3ccccc3n2)s1	0	-6	-1	-14	26	97*
O=C(Nc1nccs1)c1ccc(-c2ccc([N+](=O)[O-])cc2)o1	0	26	1	-101	66*	4
O=C(N/N=C/c1cccnc1)c1cccc(S(=O)(=O)N2CCCC2)c1	-1	-32	55*	-25	1	1
CN1CCN(C2=C(Cl)C(=O)C(c3cnc(N4CCCCC4)s3)=C(Cl)C2=O)CC1	-2	79*	32	-74	98*	1
C/C(=N/NC(=O)c1cc2ccccc2cc1O)C1C(=O)c2ccccc2C1=O	1	2	3	-155	92*	0
CS(=O)(=O)N1CCC(C(=O)NCc2ccc(Cl)cc2Cl)CC1	1	0	0	-6	6	0
Cc1ccc(N(Cc2cc3cc(C)ccc3[nH]c2=O)C(=O)c2cccs2)cc1	1	61*	-4	13	-8	0
COc1cc(NC(=O)c2noc3c2CCC3)c(OC)cc1Cl	4	-14	-3	-191	63*	2
O=[N+]([O-])c1ccccc1/C=C/C=N/n1c(-c2ccccc2)n[nH]c1=S	-1	-33	-3	19	73*	.
CCc1c(C)[nH]c2ccc(OC)cc2c1=S	-1	-2	-5	-66	74*	1
CCOC(=O)N1CCc2c(sc3c2c(=O)n(Cc2ccccc2)c(=O)n3CC(=O)NCCOC)C1	-1	-2	4	58*	-1	0
C=CCSC1=N/C(=C\C=C\c2ccco2)C(=O)S1	-4	32	-6	-21	76*	4
CCN(CC)c1ccc(NC(=O)c2cc3ccccc3o2)c(C)c1	0	-13	-2	-4	51*	0
SMILES	TNF necrop inh	Mcl1 Bid PPI	Mcl-1 Bim block	m-calpain inh	Mcl1 Noxa PPI	zVAD death inh
COCCn1cnnc1SCC(=O)Nc1sccc1C(N)=O	1	-6	0	-21	31	1
O=C(COc1ncnc2ccccc12)Nc1ccccc1[N+](=O)[O-]	1	-2	-6	18	-12	1
CCc1noc(C)c1C(=O)N1CCCC(CCC(=O)NCc2ccc(F)c(F)c2)C1 (centres undefined)	2	1	-2	26	17	1
CC1=NOC(=O)/C1=C\c1ccc(-c2ccc(Br)cc2C(=O)O)o1	-1	-115	0	23	16	0
O=c1c2ccccc2nc(/C=C/c2cccnc2)n1Cc1ccccc1	-1	91*	2	-1	31	34
Cc1cc(C)cc(NC(=O)c2ccc(CSc3nnnn3C)cc2)c1	9	-20	-2	-1	-14	1
O=C(O)c1ccc(-c2ccc(/C=N/Nc3ccc([N+](=O)[O-])cc3)o2)cc1	6	-49	.	2	62*	0
NNc1ccc(Cl)nn1	3	-56	.	-4	-12	0
COc1ccc(C(=O)Nc2nc3cc4c(cc3s2)OCO4)c(OC)c1	2	51*	.	-325	52*	1
c1cc(C2CCN(Cc3nc(-c4ccc5c(c4)OCO5)no3)CC2)ccn1	1	-20	0	-5	18	1
CC(Cc1c[nH]c2ccccc12)C(=O)O (centres undefined)	0	-72	2	16	57*	2
Cc1ccc2c(COC(=O)CC3Sc4ccccc4NC3=O)cc(=O)oc2c1C (centres undefined)	1	-6	-7	-1	11	1
CCOc1cccc2cc(-c3nnc(NCc4ccco4)s3)c(=O)oc12	-11	29	0	-381	64*	0
CCC1CC2CC(NC(C)=O)C1C2 (centres undefined)	0	1	0	-9	-6	0
Cc1ccc(CNC(=O)Cn2c(=O)oc3ccccc32)o1	3	-67	-4	0	2	0
COc1ccc2cc(C(=O)NCc3ccco3)c(=O)oc2c1	1	-59	0	-165	14	0
O=C(COc1ccccc1)NN1C(=O)CSC1=S	0	-98	-1	17	7	1
CCOc1ccc(NC(=O)CC(NCc2ccccn2)C(=O)O)cc1 (centres undefined)	0	-58	0	-14	-11	0
CCn1c(SCC(=O)Nc2nccc(C)n2)nc2ccccc21	1	-35	.	-1	9	0
